# Results from PubChem BioAssay (Tox21).
# Records with an inconclusive call do not appear. Where a call stands in place of a potency, no number is given. Activity calls are given as the source filed them. Unless noted, the call rests on the fitted dose curve; in most records, active means well fitted curve in the direction sought with a large enough effect in the repeat runs; inconclusive means weak or mixed curves; inactive means no such curve, though single readings can be large; an effect the other way counts as inactive or inconclusive.
# How the values were obtained:
# [1] = qHTS assay for small molecule agonists of the p53 signaling pathway (AID 651631; calls by dose curve; further: nearly all actives have a fitted effect of over 15% in size; further: potency means the concentration at half of the fitted maximal effect)
# Method in brief: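 Testing took place in human colorectal HCT-116 cells with stable p53RE-driven beta-lactamase. After 16 h of compound exposure at 37 °C, a FRET substrate was added and fluorescence recorded 2 h later.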
# [2] = qHTS assay for small molecules that induce genotoxicity in human embryonic kidney cells expressing luciferase-tagged ATAD5 (AID 651632); further: nearly all actives have a fitted effect of over 15% in size; further: potency means the concentration at half of the fitted maximal effect
# Method in brief: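 Genotoxicity read-out via ATAD5-luciferase: HEK293T cells, 16 hr compound incubation at 37C, Amplite detection.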
# [3] = qHTS assay for small molecule agonists of the p53 signaling pathway - cell viability (AID 651633; calls by dose curve; further: nearly all actives have a fitted effect of over 30% in size; further: potency means the concentration at half of the fitted maximal effect)
# Method in brief: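 p53RE-bla cells were treated with compound for 16 hours at 37 C. Cytotoxicity was then measured as CellTiter-Glo luminescence after 30 min at room temperature.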
# [4] = qHTS assay for small molecules that induce genotoxicity in human embryonic kidney cells expressing luciferase-tagged ATAD5 - cell viability (AID 651634; calls by dose curve; further: nearly all actives have a fitted effect of over 25% in size)
# Method in brief: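 Live-cell protease activity (CellTiter-Fluor, fluorescence) indicates viability. HEK293T cells with luciferase-tagged ATAD5; 15.5 hr compound treatment at 37C.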
# [5] = qHTS assay for small molecule disruptors of the mitochondrial membrane potential (AID 720635); further: potency means the concentration at half of the fitted maximal effect
# Method in brief: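 HepG2 cells exposed to compound 1 hr at 37C, then Mito-MPS dye 30 min. Ratio read of aggregate (540/590 nm) versus monomer (490/535 nm) fluorescence.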
# [6] = qHTS assay to test for compound auto fluorescence at 590 nm (red) in HepG2 cells (AID 720674)
# Method in brief: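 HepG2 cells, 2,000 per well in MEM with 10% FBS, attached overnight at 37 C, then got 23 nL compound or DMSO. After 1 hr at 37 C, 5% CO2, red fluorescence was read at 540/590 nm against Rose Bengal sodium as reference.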
# [7] = qHTS assay to test for compound auto fluorescence at 535 nm (green) in HepG2 cells (AID 720675)
# [8] = qHTS assay to test for compound auto fluorescence at 460 nm (blue) in HEK293 cells (AID 720678)
# Method in brief: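 HEK293 cells (2,000 per well, medium with 10% dialyzed FBS) attached for 4-5 hr at 37C, then received compound and stood overnight at 37C, 5% CO2. Blue fluorescence was read at Ex/Em 405/460 nm and expressed relative to triamterene.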
# [9] = qHTS assay to test for compound auto fluorescence at 590 nm (red) in HEK293 cells (AID 720679)
# Method in brief: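 HEK293 cells (2,000/well, medium with 10% dialyzed FBS) attached for 4-5 hr at 37C, received 23 nL compound and were incubated overnight at 37C, 5% CO2. Red fluorescence was then read at 540/590nm Ex/Em, referenced to Rose Bengal sodium.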
# [10] = qHTS assay to test for compound auto fluorescence at 535 nm (green) in HEK293 cells (AID 720680)
# [11] = qHTS assay to test for compound auto fluorescence at 460 nm (blue) in HEK293 cell free culture (AID 720681)
# Method in brief: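 Compounds were added to cell-free DMEM with 10% FBS and fluorescence read directly. The blue channel used 405 nm excitation and 460 nm emission, with triamterene as the reference fluorophore.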
# [12] = qHTS assay to test for compound auto fluorescence at 535 nm (green) in HEK293 cell free culture (AID 720682)
# Method in brief: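 DMEM + 10% FBS, cell-free; cpd or DMSO pinned in; Ex485/Em535 read; output as fluorescein-equivalent signal.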
# [13] = qHTS assay to test for compound auto fluorescence at 590 nm (red) in HEK293 cell free culture (AID 720683)
# Method in brief: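 Cell-free wells of DMEM with 10% FBS received compound, and intrinsic fluorescence was read at excitation/emission 540/590 nm. Values expressed as equivalence to Rose Bengal sodium.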
# [14] = qHTS assay to test for compound auto fluorescence at 590 nm (red) in HepG2 cell free culture (AID 720684)
# Method in brief: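 Compounds are added to culture medium (MEM, 10% FBS) lacking cells, then fluorescence is read at excitation 540 nm, emission 590 nm, with Rose Bengal sodium as the equivalency standard.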
# [15] = qHTS assay to test for compound auto fluorescence at 460 nm (blue) in HepG2 cell free culture (AID 720685)
# Method in brief: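 Compound (23 nL) or DMSO pinned into cell-free MEM with 10% FBS; blue fluorescence read at 405/460 nm excitation/emission, expressed as auto-fluorescence equivalency to triamterene.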
# [16] = qHTS assay to test for compound auto fluorescence at 535 nm (green) in HepG2 cell free culture (AID 720686)
# [17] = qHTS assay to test for compound auto fluorescence at 460 nm (blue) in HepG2 cells (AID 720687)
# Method in brief: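 HepG2 cells in MEM with 10% FBS, attached overnight at 37 C, were exposed to compound or DMSO for 1 hr at 37 C, 5% CO2. Blue fluorescence was read at 405/460 nm, with triamterene as reference fluorophore.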
# [18] = target: Glucocorticoid receptor (Homo sapiens) (UniProt P04150); test: qHTS assay to identify small molecule agonists of the glucocorticoid receptor (GR) signaling pathway (AID 720691; active means well fitted activation curve with a large enough effect in the signal ratio in the repeat runs, not every such curve was filed as active; the % refers to the signal ratio); settings: GR-bla HeLa, beta-lactamase reporter ratio, 18 h; activation: at 62.4 µM (top of the series)
# Method in brief: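 Beta-lactamase reporter activity, read as fluorescence intensity, was measured in GR-bla HeLa cells exposed to compounds for 18 h at 37 C and then loaded with LiveBLAzer B/G FRET substrate for 2 h at room temperature.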
# [19] = target: Glucocorticoid receptor (Homo sapiens) (UniProt P04150); test: qHTS assay to identify small molecule antagonists of the glucocorticoid receptor (GR) signaling pathway (AID 720692; active means well fitted inhibition curve with a large enough effect in the signal ratio in the repeat runs, not every such curve was filed as active; the % refers to the signal ratio; further: potency means the concentration at half of the fitted maximal effect)
# Method in brief: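 Fluorescence from cleaved LiveBLAzer B/G FRET substrate reports GRE-driven beta-lactamase in HeLa cells; compounds are tested against 5 nM dexamethasone (final) over 18 h at 37 C, substrate incubation 2 h at room temperature.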
# [20] = qHTS assay for small molecule disruptors of the mitochondrial membrane potential - cell viability (AID 720634; calls by dose curve;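 further: human HepG2 liver cancer cells; nearly all actives have a fitted effect of over 20% in size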)
# Method in brief: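 Human hepatoma HepG2 cells were treated for 1 hr with test chemicals, then given m-MPI dye and CellTiter-Glo. Cell viability reflects luminescence proportional to cellular ATP.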
# Chain of Glucocorticoid receptor (Homo sapiens) (P04150 whole entry, looked up): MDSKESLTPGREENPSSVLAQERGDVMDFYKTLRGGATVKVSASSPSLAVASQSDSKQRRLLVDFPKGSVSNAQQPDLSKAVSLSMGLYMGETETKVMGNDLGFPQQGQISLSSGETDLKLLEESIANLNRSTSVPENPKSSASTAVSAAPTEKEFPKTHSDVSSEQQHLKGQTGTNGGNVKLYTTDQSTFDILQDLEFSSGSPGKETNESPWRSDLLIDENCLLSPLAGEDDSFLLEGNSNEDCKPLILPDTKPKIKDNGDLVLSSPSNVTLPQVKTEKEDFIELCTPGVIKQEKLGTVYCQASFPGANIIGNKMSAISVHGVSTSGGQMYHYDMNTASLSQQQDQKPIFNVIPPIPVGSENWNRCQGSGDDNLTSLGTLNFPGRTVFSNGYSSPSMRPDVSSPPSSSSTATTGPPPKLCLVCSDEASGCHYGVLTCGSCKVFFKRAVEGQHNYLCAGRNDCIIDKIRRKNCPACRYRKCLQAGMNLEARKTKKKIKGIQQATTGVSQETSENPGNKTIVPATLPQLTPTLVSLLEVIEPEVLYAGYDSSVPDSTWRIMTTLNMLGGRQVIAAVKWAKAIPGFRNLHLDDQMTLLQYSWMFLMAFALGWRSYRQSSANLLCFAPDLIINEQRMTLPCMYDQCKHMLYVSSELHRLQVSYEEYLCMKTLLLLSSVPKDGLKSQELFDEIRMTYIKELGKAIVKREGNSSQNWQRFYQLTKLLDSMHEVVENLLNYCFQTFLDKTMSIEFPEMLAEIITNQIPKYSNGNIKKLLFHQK
SMILES,Potency [1],Potency [2],Potency [3],Potency [4],Potency [5],outcome [6],Potency [7],Potency [8],outcome [9],outcome [10],Potency [11],outcome [12],outcome [13],outcome [14],Potency [15],Potency [16],Potency [17],Potency [18],Potency [19],Potency [20]
CC(=O)NC[C@H]1CN(c2ccc(N3CCOCC3)c(F)c2)C(=O)O1,inactive,inactive,inactive,inactive,inactive,inactive,inactive,inactive,inactive,inactive,inactive,inactive,inactive,inactive,inactive,inactive,inactive,inactive,inactive,
CC12CCC(C1)C(C)(C)C2=O (stereo unspecified),inactive,inactive,inactive,inactive,inactive,inactive,inactive,inactive,inactive,inactive,inactive,,inactive,inactive,inactive,inactive,inactive,,,
CC1(C)CCC(NC(=O)[C@@H](N)CCC(=O)O)CC1,inactive,inactive,inactive,inactive,,inactive,inactive,inactive,inactive,inactive,,inactive,inactive,inactive,inactive,inactive,inactive,inactive,inactive,
FC(F)(F)COCC(F)(F)F,inactive,inactive,inactive,inactive,inactive,inactive,inactive,inactive,inactive,inactive,inactive,inactive,inactive,inactive,inactive,inactive,inactive,inactive,inactive,
N=C(N)n1cccn1,inactive,inactive,inactive,inactive,inactive,inactive,inactive,inactive,inactive,inactive,inactive,inactive,inactive,inactive,inactive,inactive,inactive,inactive,inactive,
CC(C)c1ncc([N+](=O)[O-])n1C,inactive,inactive,inactive,inactive,,inactive,inactive,inactive,,inactive,inactive,inactive,inactive,inactive,inactive,inactive,inactive,inactive,inactive,inactive
OCCCNc1ccccc1,inactive,inactive,inactive,inactive,,inactive,inactive,inactive,inactive,inactive,inactive,inactive,inactive,inactive,inactive,inactive,inactive,inactive,inactive,
CC1(C)S[C@@H]2[C@H](NC(=O)[C@@H](NC(=O)N3CCNC3=O)c3ccccc3)C(=O)N2[C@H]1C(=O)O,inactive,inactive,inactive,inactive,inactive,inactive,inactive,inactive,inactive,inactive,inactive,inactive,inactive,inactive,inactive,inactive,inactive,inactive,inactive,
Cc1ccc(Cl)c(N)c1Cl,inactive,inactive,inactive,inactive,,inactive,inactive,inactive,inactive,inactive,inactive,inactive,inactive,inactive,inactive,inactive,inactive,,,
C=CC[N@@+]12CC[C@@]34c5ccccc5N5/C=C6/[C@H]7C[C@H]8[C@@]9(CC[N@@+]8(CC=C)C/C7=C/CO)c7ccccc7N(/C=C(/[C@@H](C[C@@H]31)/C(=C\CO)C2)[C@H]54)[C@@H]69,inactive,inactive,inactive,inactive,inactive,inactive,inactive,inactive,,inactive,inactive,inactive,inactive,inactive,inactive,inactive,inactive,inactive,inactive,
CCC1OC(=O)C[C@@H](O)[C@H](C)[C@@H](O[C@@H]2O[C@H](C)C[C@H](N(C)C)[C@H]2O)[C@@H](CC=O)C[C@@H](C)C(=O)/C=C/[C@]2(C)OC2C1C (stereo partly specified),29.8 µM (active),inactive,inactive,inactive,inactive,inactive,inactive,inactive,inactive,inactive,inactive,inactive,inactive,inactive,inactive,inactive,inactive,,,
CC[C@@H](C)[C@H](N)C(=O)O,inactive,inactive,inactive,inactive,inactive,inactive,inactive,inactive,inactive,inactive,inactive,inactive,inactive,inactive,inactive,inactive,inactive,inactive,inactive,
COC(=O)C(CN)c1c[nH]c2ccc(OC)cc12 (stereo unspecified),inactive,inactive,inactive,,inactive,inactive,inactive,inactive,inactive,inactive,inactive,inactive,inactive,inactive,inactive,inactive,inactive,,,inactive
CC(C)CCC[C@@H](C)[C@H]1CC[C@H]2[C@@H]3CC=C4C[C@@H](O)CC[C@]4(C)[C@H]3CC[C@]12C,inactive,inactive,inactive,,,inactive,inactive,inactive,inactive,inactive,inactive,inactive,inactive,inactive,inactive,inactive,inactive,inactive,inactive,inactive
CC(C)(S)C(=O)N[C@@H](CS)C(=O)O,inactive,,inactive,inactive,,inactive,inactive,inactive,,inactive,inactive,inactive,inactive,inactive,inactive,inactive,inactive,inactive,inactive,inactive
Nc1nc(NC2CC2)c2ncn([C@@H]3C=C[C@@H](CO)C3)c2n1,inactive,13.3 µM (active),inactive,,,inactive,inactive,inactive,inactive,inactive,inactive,inactive,inactive,inactive,inactive,inactive,inactive,inactive,inactive,inactive
O=C1OC(O)C(C(Cl)Cl)=C1Cl (stereo unspecified),14.1 µM (active),,15.8 µM (active),,,inactive,inactive,inactive,inactive,inactive,inactive,inactive,inactive,inactive,inactive,inactive,inactive,,25.3 µM (active),
CC(C)C[C@@H](NC(=O)[C@@H](O)[C@H](N)Cc1ccccc1)C(=O)O,inactive,inactive,inactive,,inactive,inactive,inactive,inactive,inactive,inactive,,inactive,inactive,inactive,inactive,inactive,inactive,,,inactive
C=C1C(=C/C=C2\CCC[C@]3(C)[C@@H]([C@H](C)CCCC(C)C)CC[C@@H]23)C[C@@H](O)C[C@@H]1O,29.8 µM (active),inactive,29.8 µM (active),,29.8 µM (active),inactive,inactive,inactive,inactive,inactive,inactive,inactive,inactive,inactive,inactive,inactive,inactive,,8.49 µM (active),inactive
NC(N)=NCc1cccc(I)c1,inactive,inactive,inactive,,inactive,inactive,inactive,inactive,inactive,inactive,inactive,inactive,inactive,inactive,inactive,inactive,inactive,inactive,inactive,inactive
CC1(C)C[C@@H]1C(=O)N/C(=C\CCCCSC[C@H](N)C(=O)O)C(=O)O,inactive,,inactive,,inactive,inactive,inactive,inactive,inactive,inactive,inactive,inactive,inactive,inactive,inactive,inactive,inactive,,,inactive
COC(=O)C[C@](O)(CCCC(C)(C)O)C(=O)O[C@@H]1C(OC)=CC23CCCN2CCc2cc4c(cc2[C@H]13)OCO4 (stereo partly specified),0.0335 µM (active),inactive,inactive,,,inactive,inactive,inactive,inactive,inactive,inactive,inactive,inactive,inactive,inactive,inactive,inactive,,0.169 µM (active),inactive
CCCOC(=O)c1ccccc1O,inactive,inactive,inactive,,inactive,inactive,inactive,inactive,inactive,inactive,inactive,inactive,inactive,inactive,inactive,inactive,inactive,inactive,,inactive
CN1[C@@H](CC(=O)c2ccccc2)CCC[C@H]1C[C@H](O)c1ccccc1,inactive,inactive,inactive,,,inactive,inactive,inactive,inactive,inactive,inactive,inactive,inactive,inactive,inactive,inactive,inactive,,,inactive
CCN(CC)C(=O)c1cccnc1,inactive,inactive,inactive,,inactive,inactive,inactive,inactive,inactive,inactive,inactive,inactive,inactive,inactive,inactive,inactive,inactive,inactive,inactive,inactive
O=C(O)C[C@H](O)C[C@H](O)/C=C/c1c(C2CC2)nc2ccccc2c1-c1ccc(F)cc1,inactive,inactive,,,,inactive,inactive,inactive,inactive,inactive,inactive,inactive,inactive,inactive,inactive,inactive,inactive,,,inactive
CC(=O)OCC1=C(C(=O)O)N2C(=O)[C@@H](NC(=O)Cc3ccccc3)[C@H]2SC1,inactive,inactive,inactive,,inactive,inactive,inactive,inactive,inactive,inactive,inactive,inactive,inactive,inactive,inactive,inactive,inactive,inactive,inactive,inactive
CO/N=C(\C(=O)N[C@@H]1C(=O)N2C(C(=O)[O-])=C(C[n+]3ccc(N)n3CCO)CS[C@H]12)c1csc(N)n1,inactive,inactive,inactive,,inactive,inactive,inactive,inactive,inactive,inactive,inactive,,inactive,inactive,inactive,inactive,inactive,inactive,inactive,inactive
